Consider 35 sequences from article PMC12820563, “FoxP3 forms a head-to-head dimer in vivo and stabilizes its multimerization on adjacent microsatellites”.

Whole data set: some 16,000 sequences, median “rpm ratio (pull-down/input)” near 0.94, cut for the highest 2% near 1.7. The sample holds the highest values, similar sequences and a random draw of the others, so the mix is not that of the screen.

This experiment deals with T1, MBP-FoxP1dN (Mus musculus, UniProt P58462 326-579).
T1 sequence: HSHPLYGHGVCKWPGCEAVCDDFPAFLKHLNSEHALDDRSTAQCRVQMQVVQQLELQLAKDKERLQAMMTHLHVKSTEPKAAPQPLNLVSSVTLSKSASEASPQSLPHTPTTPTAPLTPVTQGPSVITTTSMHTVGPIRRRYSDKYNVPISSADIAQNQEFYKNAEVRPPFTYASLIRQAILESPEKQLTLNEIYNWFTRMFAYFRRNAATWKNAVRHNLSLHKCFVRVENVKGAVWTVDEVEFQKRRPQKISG
The experiment is described as follows: PD-seq (MBP pull-down with sequencing); 20 mM Tris-HCl pH 7.5, 100 mM NaCl, 1.5 mM MgCl2, 0.4 uM protein, 0.1 uM dsDNA library, 30 min, room temperature, amylose pull-down; high values mean tight binding. The following applies: protein: recombinant; tags: His6-MBP; chain copies: 2; dsDNA, one strand shown. Summed up: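 E. coli-expressed mouse FoxP3 or FoxP1 fragment, N-terminus removed and tagged with His6-MBP, was used at 0.4 µM against 0.1 µM of a Klenow-filled degenerate double-stranded DNA library. After 30 min at room temperature in Tris pH 7.5 buffer with NaCl and MgCl2, complexes were pulled down on amylose resin and washed three times. Binding is pull-down over input reads-per-million enrichment from pooled replicates of the proteinase K-released, PCR-barcoded, Illumina-sequenced DNA.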
With “GATGATTGTTCTCCCAGCTGATGAATTGCCTAGTTCGAGTAAACAAATTTTCCTAATCTTTCTGTTCAAGCGCCATCTAC”, the binding signal was 0.959 RPM ratio (pull-down/input).

With “GATGATTGTTCTCCCAGCTGATGAATTTGTGTCATCGAGTAAACAAATTTTCCTAATCTTTCTGTTCAAGCGCCATCTAC”, the binding signal is 1.48 RPM ratio (pull-down/input).

With “GATGATTGTTCTCCCAGCTGATGAATTTAAGGACTCGAGTAAACAAATTTTCCTAATCTTTCTGTTCAAGCGCCATCTAC”, the binding signal is 0.845 RPM ratio (pull-down/input).

In the case of “GATGATTGTTCTCCCAGCTGATGAATTATACCCGTCGAGTAAACAAATTTTCCTAATCTTTCTGTTCAAGCGCCATCTAC”, the binding signal was 0.898 RPM ratio (pull-down/input).

For “GATGATTGTTCTCCCAGCTGATGAATTGTTCCGATCGAGTAAACAAATTTTCCTAATCTTTCTGTTCAAGCGCCATCTAC”, the binding signal is 1.04 RPM ratio (pull-down/input).

“GATGATTGTTCTCCCAGCTGATGAATTAAGGCGATCGAGTAAACAAATTTTCCTAATCTTTCTGTTCAAGCGCCATCTAC”: the binding signal is 0.912 RPM ratio (pull-down/input).

In the case of “GATGATTGTTCTCCCAGCTGATGAATTGCCAATTTCGAGTAAACAAATTTTCCTAATCTTTCTGTTCAAGCGCCATCTAC”, the binding signal was 1.04 RPM ratio (pull-down/input).

Turning to “GATGATTGTTCTCCCAGCTGATGAATTGGTGTGTTCGAGTAAACAAATTTTCCTAATCTTTCTGTTCAAGCGCCATCTAC”, the binding signal was 1.34 RPM ratio (pull-down/input).

Take “GATGATTGTTCTCCCAGCTGATGAATTGCAATCATCGAGTAAACAAATTTTCCTAATCTTTCTGTTCAAGCGCCATCTAC”: the binding signal was 1.48 RPM ratio (pull-down/input).

Take “GATGATTGTTCTCCCAGCTGATGAATTTTGAAAATCGAGTAAACAAATTTTCCTAATCTTTCTGTTCAAGCGCCATCTAC”: the binding signal was 1.14 RPM ratio (pull-down/input).

For the sequence “GATGATTGTTCTCCCAGCTGATGAATTTTAAATTTCGAGTAAACAAATTTTCCTAATCTTTCTGTTCAAGCGCCATCTAC”, the binding signal was 0.924 RPM ratio (pull-down/input).

With “GATGATTGTTCTCCCAGCTGATGAATTTCTATACTCGAGTAAACAAATTTTCCTAATCTTTCTGTTCAAGCGCCATCTAC”, the binding signal is 0.903 RPM ratio (pull-down/input).

“GATGATTGTTCTCCCAGCTGATGAATTCCGTACCTCGAGTAAACAAATTTTCCTAATCTTTCTGTTCAAGCGCCATCTAC”: the binding signal was 0.829 RPM ratio (pull-down/input).

Consider “GATGATTGTTCTCCCAGCTGATGAATTGTTTGTCTCGAGTAAACAAATTTTCCTAATCTTTCTGTTCAAGCGCCATCTAC”, for which the binding signal was 2.6 RPM ratio (pull-down/input).

Take “GATGATTGTTCTCCCAGCTGATGAATTTTGACAATCGAGTAAACAAATTTTCCTAATCTTTCTGTTCAAGCGCCATCTAC”: the binding signal was 1.26 RPM ratio (pull-down/input).

As for “GATGATTGTTCTCCCAGCTGATGAATTCGTGTTGTCGAGTAAACAAATTTTCCTAATCTTTCTGTTCAAGCGCCATCTAC”, the binding signal was 2.52 RPM ratio (pull-down/input).

With “GATGATTGTTCTCCCAGCTGATGAATTACTATAATCGAGTAAACAAATTTTCCTAATCTTTCTGTTCAAGCGCCATCTAC”, the binding signal is 1.27 RPM ratio (pull-down/input).

“GATGATTGTTCTCCCAGCTGATGAATTTCGCAGGTCGAGTAAACAAATTTTCCTAATCTTTCTGTTCAAGCGCCATCTAC”: the binding signal is 0.789 RPM ratio (pull-down/input).

As for “GATGATTGTTCTCCCAGCTGATGAATTTGACGAATCGAGTAAACAAATTTTCCTAATCTTTCTGTTCAAGCGCCATCTAC”, the binding signal is 0.846 RPM ratio (pull-down/input).

As to “GATGATTGTTCTCCCAGCTGATGAATTGACGCCATCGAGTAAACAAATTTTCCTAATCTTTCTGTTCAAGCGCCATCTAC”, the binding signal was 1.24 RPM ratio (pull-down/input).

As to “GATGATTGTTCTCCCAGCTGATGAATTGTGTATCTCGAGTAAACAAATTTTCCTAATCTTTCTGTTCAAGCGCCATCTAC”, the binding signal is 1.67 RPM ratio (pull-down/input).

As to “GATGATTGTTCTCCCAGCTGATGAATTTATTTTCTCGAGTAAACAAATTTTCCTAATCTTTCTGTTCAAGCGCCATCTAC”, the binding signal is 1.77 RPM ratio (pull-down/input).

As to “GATGATTGTTCTCCCAGCTGATGAATTGTATATCTCGAGTAAACAAATTTTCCTAATCTTTCTGTTCAAGCGCCATCTAC”, the binding signal is 1.36 RPM ratio (pull-down/input).

In the case of “GATGATTGTTCTCCCAGCTGATGAATTATTGTAATCGAGTAAACAAATTTTCCTAATCTTTCTGTTCAAGCGCCATCTAC”, the binding signal was 1.91 RPM ratio (pull-down/input).

In the case of “GATGATTGTTCTCCCAGCTGATGAATTTCAAATTTCGAGTAAACAAATTTTCCTAATCTTTCTGTTCAAGCGCCATCTAC”, the binding signal was 0.846 RPM ratio (pull-down/input).

In the case of “GATGATTGTTCTCCCAGCTGATGAATTTGTTATCTCGAGTAAACAAATTTTCCTAATCTTTCTGTTCAAGCGCCATCTAC”, the binding signal was 1.76 RPM ratio (pull-down/input).

As for “GATGATTGTTCTCCCAGCTGATGAATTGCTGCTGTCGAGTAAACAAATTTTCCTAATCTTTCTGTTCAAGCGCCATCTAC”, the binding signal was 1.29 RPM ratio (pull-down/input).

For the sequence “GATGATTGTTCTCCCAGCTGATGAATTAGGTATATCGAGTAAACAAATTTTCCTAATCTTTCTGTTCAAGCGCCATCTAC”, the binding signal is 0.972 RPM ratio (pull-down/input).

Turning to “GATGATTGTTCTCCCAGCTGATGAATTGTACACATCGAGTAAACAAATTTTCCTAATCTTTCTGTTCAAGCGCCATCTAC”, the binding signal is 2.11 RPM ratio (pull-down/input).

For the sequence “GATGATTGTTCTCCCAGCTGATGAATTATTTTTGTCGAGTAAACAAATTTTCCTAATCTTTCTGTTCAAGCGCCATCTAC”, the binding signal is 1.37 RPM ratio (pull-down/input).

As to “GATGATTGTTCTCCCAGCTGATGAATTTCGGCTGTCGAGTAAACAAATTTTCCTAATCTTTCTGTTCAAGCGCCATCTAC”, the binding signal is 0.82 RPM ratio (pull-down/input).

Turning to “GATGATTGTTCTCCCAGCTGATGAATTATTTGCTTCGAGTAAACAAATTTTCCTAATCTTTCTGTTCAAGCGCCATCTAC”, the binding signal is 1.56 RPM ratio (pull-down/input).

In the case of “GATGATTGTTCTCCCAGCTGATGAATTTCCGGAATCGAGTAAACAAATTTTCCTAATCTTTCTGTTCAAGCGCCATCTAC”, the binding signal is 0.872 RPM ratio (pull-down/input).

Take “GATGATTGTTCTCCCAGCTGATGAATTTATCTAATCGAGTAAACAAATTTTCCTAATCTTTCTGTTCAAGCGCCATCTAC”: the binding signal was 1.32 RPM ratio (pull-down/input).

For the sequence “GATGATTGTTCTCCCAGCTGATGAATTGACATCCTCGAGTAAACAAATTTTCCTAATCTTTCTGTTCAAGCGCCATCTAC”, the binding signal is 1.19 RPM ratio (pull-down/input).
